Assay outcomes from PubChem BioAssay.
D3 ag – qHTS of D3 Dopamine Receptor Agonist: qHTS | D(3) dopamine receptor (Homo sapiens), P35462 | D3R DiscoveRx beta-arrestin cells, luminescence, 90 min | max activation, % | actives 0.58% (n = 410,000) | AID 652048, 2013; in the data active means max activation above about 30%; further: 0% is about no effect
Target sequence (P35462 whole entry, looked up): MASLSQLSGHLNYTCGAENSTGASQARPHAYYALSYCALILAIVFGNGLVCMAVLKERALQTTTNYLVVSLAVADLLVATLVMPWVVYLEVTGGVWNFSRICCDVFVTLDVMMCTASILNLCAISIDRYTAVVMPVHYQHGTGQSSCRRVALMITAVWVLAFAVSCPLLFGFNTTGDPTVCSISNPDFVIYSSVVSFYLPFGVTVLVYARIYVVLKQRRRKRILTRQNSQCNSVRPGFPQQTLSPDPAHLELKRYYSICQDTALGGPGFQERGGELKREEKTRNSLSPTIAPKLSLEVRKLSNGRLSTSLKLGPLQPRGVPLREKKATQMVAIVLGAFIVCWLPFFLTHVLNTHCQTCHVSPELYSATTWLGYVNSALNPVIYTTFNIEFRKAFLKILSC
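Agonist-mode cell screen: cells plated at 1500/well and incubated overnight at 37 °C, then exposed to library compounds for 90 min at 37 °C. Detection reagent was added for 30–60 min at room temperature, and luminescence was read.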
IL1B secr inh – qHTS for Inhibitors of Inflammasome Signaling: IL-1-beta AlphaLISA Primary Screen; THP-1 LPS/ATP IL-1B secretion, AlphaLISA, 16 h; hits give low values; activity change, % at 57.5 µM; actives 4.7% (n = 360,000); AID 743279, 2014; in the data active means activity change below about -50%; inconclusive means mostly about -30% to -49%; further: on the % scale 0 is the no-effect control and ±100 the full control effect
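THP-1 cells pretreated 1 hr with compounds (up to 57.5 uM final), then stimulated with LPS (250 ng/mL final) plus ATP (1.25 mM final); secreted IL-1B measured by AlphaLISA after 16 hr, decreased signal indicating inhibition.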
DT40 TDP1 CPT – qHTS for Inhibitors of human tyrosyl-DNA phosphodiesterase 1 (TDP1): qHTS in cells in presence of CPT; chicken DT40 Tdp1-/-;hTDP1 cells + 20 nM CPT, ATP luminescence, 48 h; Potency, µM (series often up to 46.2 µM), for the others: at the top dose activity change, negative = growth inhibition, actives largely listed as inhibitors; actives 12% (n = 420,000); AID 686979, 2013; further: potency means the concentration at half of the fitted maximal effect; on the % scale 0 is the no-effect control and ±100 the full control effect; nearly all actives have a fitted effect of over 55% in size
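Chicken DT40 Tdp1-/- cells stably complemented with human TDP1 were seeded at 400 cells/well in medium containing 20 nM camptothecin, exposed to pin-transferred compounds, and grown at 37 °C for at least 48 hr. Viability was read as ATP luminescence.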
ClpP mod – qHTS Assay for Activators of ClpP; actives 1.9% (n = 340,000); ATP-dependent Clp protease proteolytic subunit (Bacillus subtilis (strain 168)), P80244; Potency, µM (titrated, usually from 57.5 µM), without a hit: at the highest dose activity change, negative = active; purified B. subtilis ClpP, FRET peptide cleavage, 20 min; active means well fitted falling curve with a large enough effect; inconclusive means small, poorly fitted or top-dose-only effect; inactive means no such curve, though single readings can be large or run the other way; further: potency means the concentration at half of the fitted maximal effect; the source files actives as falling curves though it sought activators and does not explain the sign; nearly all actives have a fitted effect of over 65% in size
Target sequence (P80244 whole entry, looked up): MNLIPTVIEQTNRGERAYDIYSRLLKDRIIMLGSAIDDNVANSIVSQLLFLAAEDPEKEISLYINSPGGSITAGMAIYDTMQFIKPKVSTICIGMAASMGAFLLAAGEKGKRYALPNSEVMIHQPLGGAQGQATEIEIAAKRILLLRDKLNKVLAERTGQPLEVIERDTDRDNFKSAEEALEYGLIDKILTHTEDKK
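FRET quenching reversal measured ClpP activation: 10 microg/mL B. subtilis ClpP at pH 8 with the FRET-FV decapeptide, read at 430 nm after 320 nm excitation. The 20-min minus 0-min signal was scaled between DMSO/no-enzyme wells and ADEP (5.8 microM final).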
DRD3 antagonist – qHTS of D3 Dopamine Receptor Antagonist: qHTS. actives 2.5% (n = 360,000). max response, negative = inhibition, %. D3R cells, DiscoveRx beta-arrestin luminescence, antagonist mode; hits give low values. D(3) dopamine receptor (Homo sapiens), P35462; in the data active means max response below about -50%; inconclusive means no clear call, values can overlap the other calls; further: on the % scale 0 is the no-effect control and ±100 the full control effect
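Cells plated overnight at 1500 cells/well, then exposed to library compounds with dopamine controls for 90 minutes at 37 degrees C. DiscoveRx reagent added for 30–60 minutes at room temperature; luminescence read, quantitative HTS format.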
TDP1 cell noCPT – qHTS for Inhibitors of human tyrosyl-DNA phosphodiesterase 1 (TDP1): qHTS in cells in absence of CPT. Potency, µM (highest dose often 46.2 µM), for the others: at the highest dose activity change, negative = growth inhibition, hits mostly inhibitors. AID 686978, 2013. actives 15% (n = 420,000). DT40 Tdp1-/- hTDP1 cells, no CPT, ATP luminescence, 48 h; further: potency means the concentration at half of the fitted maximal effect; on the % scale 0 is the no-effect control and ±100 the full control effect; nearly all actives have a fitted effect of over 55% in size
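Cells were dispensed at 400 per well, compounds added by pin tool, plates incubated ≥48 hr at 37 °C, then CellTiter-Glo added for 30 min at room temperature before luminescence reading. Line: DT40 Tdp1-/- complemented with hTDP1; camptothecin omitted.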
* hit, by the source's call; ? = inconclusive; · = no result given; ! = not active in a repeat. Most compounds without a hit are left out; they make up all but 21% or so of the library. Unless noted, the call rests on the fitted dose curve; in most records, active means well fitted inhibition curve with a large enough effect; inconclusive means small, poorly fitted or top-dose-only effect; inactive means flat fitted curve, though single readings scatter.

SMILES	D3 ag	IL1B secr inh	DT40 TDP1 CPT	ClpP mod	DRD3 antagonist	TDP1 cell noCPT
CC1CCN(CCCCOc2ccc(F)cc2)CC1	-39	15	9%	1%	-59*	-1%
CCOc1ccc(NS(=O)(=O)c2cc(C(=O)N3CC(C)OC(C)C3)ccc2C)cc1 (stereo not drawn)	-4	14	-10%	1%	-30	-14%
O=C(/C=C/c1ccccc1)NC(=S)NNC(=O)c1cccnc1	11	-3	13µM*	1%	?	5.8µM*
O=[N+]([O-])c1ccc(/C=N/n2c(C3CCCCC3)n[nH]c2=S)cc1	-12	-21	?	-3%	?	16µM*
C#CCOCCOCCOCCNc1nc(N2CCN(C(=O)[C@H]([C@@H](C)O)n3cc(CCCCN)nn3)CC2)nc(N2CCN(C(=O)[C@H](CCCCN)n3cc(CC(C)O)nn3)CC2)n1 (stereo partly drawn)	-11	-10	-19%	0%	-52*	-6%
C[N+](C)(C)C/C=C1/COCO1	1	-9	18µM*	-3%	5	?
NC(N)=NCCN1CCCCCCC1	3	·	?	·	·	-27%
Cc1cccc(NC(=O)COc2ccccc2C(=O)NC(C)c2ccccc2)c1 (stereo not drawn)	7	14	?	-4%	17	29µM*
OCc1ccccc1O[C@H]1OC(CO)C(O)C(O)C1O (stereo partly drawn)	·	·	-11%	·	·	-6%
COc1cc(OC)cc(C(=O)NNC(=O)c2cc(S(=O)(=O)N3CCOCC3)ccc2F)c1	1	11	4%	-7%	?	4%
COc1ccc(Cl)cc1NC(=O)CCc1nc(-c2ccccc2F)no1	-10	15	23µM*!	-2%	9	16µM*
CCOc1ccccc1NC(=O)Cn1cc(C(=O)c2cccc(OC)c2)c(=O)c2ccc(C)nc21	2	·	?	-3%	·	?
COc1cccc(C2=CC(c3cc(OC)ccc3OC)n3nnnc3N2)c1 (stereo not drawn)	-6	-77*	7.3µM*	-17%	?	6.5µM*
COc1ccc(/C=N/NC(=O)c2cc(C(C)(C)C)[nH]n2)cc1COc1ccc(F)cc1F	-11	-77*	?	-7%	-27	23µM*
COc1ccc(NC(=O)Nc2ccccc2F)cc1Cl	3	-22	-10%	·	0	-25%
CCc1cc(=O)oc2cc(C)cc(OCC(=O)N[C@@H](CSCc3ccccc3)C(=O)O)c12	-8	-10	5%	5%	-9	-17%
Cc1nc(NC(=O)c2cccc(-c3cc4ccccc4oc3=O)c2)ccc1Br	1	-3	-28%	-5%	-25	?
COc1ccc(NC(=O)CCNC(=O)c2ccco2)c(OC)c1	3	-14	-28%	·	-8	1%
COc1ccc(/C=C/C(=O)NC(=S)NNC(=O)c2cccnc2)cc1OC	3	0	-10%	-1%	-61*	-26%
CC(=O)Nc1ccc(S(=O)(=O)Nc2nc(CN3CCOCC3)nc3sc4c(c23)CCCC4)cc1	1	-4	-5%	?	?	?
CC1(Cc2ccccc2OC(F)(F)F)C(=O)Nc2c(Cl)ccc(Cl)c21 (stereo not drawn)	-15	22	16µM*	3%	-2	23µM*
NC(c1csc(Nc2ccccn2)n1)C1CCCCC1 (stereo not drawn)	-22	-68*	15µM*	-2%	0	16µM*
Cc1ccccc1NC(=O)CSc1nnc(C)c(=O)[nH]1	-2	-7	11%	0%	-16	-12%
O=S(=O)(Nc1ccc(N=Nc2ccccc2)cc1)c1ccccc1	-12	-88*	?	0%	-52*	?
CCOc1ccccc1NC(=O)CN1C(=O)COc2ccc(S(=O)(=O)N3CCCCCC3)cc21	-5	·	?	0%	·	21µM*
SMILES	D3 ag	IL1B secr inh	DT40 TDP1 CPT	ClpP mod	DRD3 antagonist	TDP1 cell noCPT
CCCN(CCC)Cc1cc(=O)oc2cc(C)c(Cl)cc12	-6	6	?	-10%	0	?
COc1ccc(CCN2C(=NC(=O)CC(C)C)SC3CS(=O)(=O)CC32)cc1OC (stereo not drawn)	-10	-19	-19%	1%	5	?
O=C(NC1CCN(C(=O)Nc2ccc(F)cc2)CC1)c1ccc(F)cc1	12	-2	-5%	·	13	-8%
O=C(NC(Cc1ccccc1)C(=O)O)C1CCN(S(=O)(=O)c2cccc(C(F)(F)F)c2)CC1 (stereo not drawn)	4	7	21%	0%	-20	?
NS(=O)(=O)c1ccc(NC(=O)CSc2nc3ccccc3n2-c2ccccc2)cc1	2	-10	?	-4%	4	?
COc1cccc(/C=N/Nc2nnc3c(n2)[nH]c2ccccc23)c1OC	-1	63	?	·	31	?
CN1C(=O)CSc2ccc(NC(=O)N3CCN(c4ccccn4)CC3)cc21	1	54	?	-12%	37	?
C=CCN(c1ccccc1Cl)S(=O)(=O)c1cccc(C(=O)NCCc2ccc(OC)cc2)c1	-4	0	?	-3%	-1	21µM*
Cc1ccc(-c2csc(NC(=O)CN3CCOCC3)n2)cc1	12	16	16µM*	·	0	16µM*
CCCCN(CC)CCNC(=O)c1c(C)oc2ncnc(N3CCOCC3)c12	-5	·	-7%	0%	·	-5%
CCCCCCn1cc(CN2CC(N(C)CC)CS2(=O)=O)nn1 (stereo not drawn)	4	50	12%	2%	-6	-8%
CCc1ccc(NC(=O)CSc2nc3ccsc3c(=O)n2C(C)CC)cc1 (stereo not drawn)	19	·	?	0%	·	?
